Among the data in the OligoGym collection are sensor-assay potency score (higher = more potent) values, retold here.
Note: reference of the scale not given here.

The first test concerns the target CEACAM7. Kind of test: pooled miR-30 sensor sort-seq; sequence = guide strand. Particulars: shRNA.
TGACTCATAGCGGACATTCAGG: the sensor-assay potency score (higher = more potent) is -0.817.

Take TATTGTCTCTCGACCGTTGTGT: the sensor-assay potency score (higher = more potent) was 0.904.

The sequence TAACGTTCTGGATCAGCAGGGT registered a sensor-assay potency score (higher = more potent) of 0.257.

In the case of AAGATTTTCTTTTATAACGTGT, the sensor-assay potency score (higher = more potent) came to 0.163.

As to AACTCTAACAGGGACCACCGTG, the sensor-assay potency score (higher = more potent) was -1.13.

AACTTGCTTGTACTGACTCATA registered a sensor-assay potency score (higher = more potent) of -1.59.

In turn, TATAATTCGATAGTTGGCATGC returned a sensor-assay potency score (higher = more potent) of -0.121.

Regarding TACTTCTTCATTCACAAGATTT, the sensor-assay potency score (higher = more potent) was -1.52.

Take TTATATTTTTTACATATCCTAT: the sensor-assay potency score (higher = more potent) was -0.681.

Turning to TTCATTCACAAGATTTTCTTTT, the sensor-assay potency score (higher = more potent) is -0.349.

The sequence ATATCCTATAATTCGATAGTTG displayed a sensor-assay potency score (higher = more potent) of -1.04.

The sequence AATATCTTTGTTCTCCACCGGA showed a sensor-assay potency score (higher = more potent) of -0.351.

With TTCTTTTATAACGTGTAGGGTA, the sensor-assay potency score (higher = more potent) is -0.399.

The target of the next test is CELA2A. The description is as above. The following applies: shRNA.
In the case of ATACTGGTTTTCACGCTGCTGC, the sensor-assay potency score (higher = more potent) was -1.06.

On to TACCACTTGCCATTGGAGCTGT, for which the sensor-assay potency score (higher = more potent) amounted to 0.0148.

For the sequence TTGCAGCTGGAGATCACGCCAT, the sensor-assay potency score (higher = more potent) is -0.881.

Consider TGTGGTAGTAGTTGCAGCCGAG, for which the sensor-assay potency score (higher = more potent) is -0.0375.

TCTTAGAGACACTGACTGCCAG registered a sensor-assay potency score (higher = more potent) of -0.61.

Sequence ATGTAATTGGAGACCCGCGTGA came in with a sensor-assay potency score (higher = more potent) of -0.77.

With TTGTGGTAGTAGTTGCAGCCGA, the sensor-assay potency score (higher = more potent) was -0.632.

Sequence TAGTAGTTGCAGCCGAGGCGAG displayed a sensor-assay potency score (higher = more potent) of -1.3.

Sequence AATCTTAGAGACACTGACTGCC returned a sensor-assay potency score (higher = more potent) of 0.508.

In turn, TTATATTATTTTCCTTCTGTGA came in with a sensor-assay potency score (higher = more potent) of -1.25.

As to TTCTTCACCGCCAACCACCCTA, the sensor-assay potency score (higher = more potent) is -0.855.

Regarding TTGGTTGGAGTTCCAGTCCTTG, the sensor-assay potency score (higher = more potent) is -0.732.

In the next test the target is CENPE. The description is as above. Particulars: shRNA.
In the case of TTGGAGTTCATTTTTCTCCTGT, the sensor-assay potency score (higher = more potent) amounted to 0.691.

The sequence TAGCTGTTCATTTTGCTGCTTT came in with a sensor-assay potency score (higher = more potent) of -0.023.

As to TGTAGTATCTGAGTCAACCTTA, the sensor-assay potency score (higher = more potent) came out at 0.878.

With TTGAAGAACTTCTTGCAGCCTC, the sensor-assay potency score (higher = more potent) came out at 0.172.

Sequence TTTTGATTTATCTAAATCCTTT came in with a sensor-assay potency score (higher = more potent) of -0.683.

As for TATTTCACACATTTTCTCCTGA, the sensor-assay potency score (higher = more potent) is 0.76.

Regarding TAACACTCTCTAACATTTGTTG, the sensor-assay potency score (higher = more potent) is 0.0489.

The sequence TTGTCTTGTATCTCTTTCCTCA came in with a sensor-assay potency score (higher = more potent) of 0.236.

In the case of TTTATTTTTGTAACATAGCTTA, the sensor-assay potency score (higher = more potent) was -0.197.

TTGAGTATCTATATTCATGTTA: the sensor-assay potency score (higher = more potent) stood at 0.243.

The sequence TTGAGTGTCTCCTCTACTCTTC gave a sensor-assay potency score (higher = more potent) of -0.033.

As for TTACTTGGTGGTTCTGTCGGTC, the sensor-assay potency score (higher = more potent) stood at 0.00856.

Sequence TTTATCAACAGTTTCTTTGTGT displayed a sensor-assay potency score (higher = more potent) of 1.24.

With TTTTGTAGCACTGATTTCCTTT, the sensor-assay potency score (higher = more potent) was -0.158.

Sequence TAGCTCTTGATGTAACATGAGG returned a sensor-assay potency score (higher = more potent) of -1.24.
